Test results published in the supplement of paper PMC11417369.
± gives the standard deviation of the averaged measurements. Over roughly 25,000 sequences, “ln(normalized median fluorescence intensity)” has its median near 8.9; the highest 2% begin near 10. This excerpt belongs to a sample that is enriched for the highest values.

What follows are sequences tested on PfAP2-LT AP2 domain (GST-tagged) (assay: gcPBM binding intensity (ln(normalized median fluorescence intensity)); higher = stronger DNA binding).
Summary of the method: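 Using an Agilent 4 × 180k array, primer-extended double-stranded 36-bp intergenic genomic probes and negative controls were exposed for 1 h to GST-fused P. falciparum DNA-binding domains expressed in E. coli. Binding was carried out in 1× PBS with 1% milk, 0.2 mg/ml BSA, 0.5% salmon testes DNA and 0.03% Triton X-100, and protein was detected with Alexa488 anti-GST antibody and a 488 nm scan. Binding intensity is the highest Masliner-normalised natural-log median intensity across replicate spots of either probe orientation.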

Row | Sequence | gcPBM binding intensity (ln)
1 | TACTAAGAAGTATTTACACACCAACAAGGCGAAAAA [CACACA_site2944] | 8.88 ± 0.44
2 | AAAAAAAAAAGACACACACACACATACACATACATA [CACACA_site7362] | 9.97 ± 0.071
3 | GATAAAATAGGACCATATTCTTTAAAACGATAAAAT [XGTACX_negctrl_site405] | 8.73 ± 0.51
4 | TTCTTAATTTAAAATTGTACTTAAGTAATACTTATG [XGTACX_site3928] | 8.49 ± 0.57
5 | GGAGCACCCAGACACACACACACATATATATATATA [CACACA_site336] | 10.4 ± 0.19
6 | AAAAAAAAAAAAAACACACACATATATATAATATAT [CACACA_site3172] | 9.37 ± 0.41
7 | TATAGATGTGGTTTATGTACATACTATAAAAAATCA [XGTACX_site1400] | 8.7 ± 0.49
8 | AACAATATATTGATATTATTTTAAGTGATTATATAT [XGTACX_negctrl_site205] | 8.57 ± 0.33
9 | GTATAATATGAACACACACACACACCCAAAAAAAAA [CACACA_site5152] | 10.3 ± 0.45
10 | TTATTTACAACTTCAAATTATGTGTAATACTACTAT [CACACA_negctrl_site741] | 8.73 ± 0.52
11 | ATATATATATATATATAATATATAATATATATATAT [CACACA_negctrl_site96] | 9.01 ± 0.11
12 | TAAGTATAAATATTTACACACATTTGTTTTTTTTTA [CACACA_site7731] | 8.78 ± 0.4
13 | TTAAATGGAAAAATATGTACATATATATATATATTT [XGTACX_site2286] | 8.84 ± 0.35
14 | AAAAAAAAAAAAAACACACACACACCCATACACATA [CACACA_site2860] | 10.19 ± 0.078
15 | AAAAAAAAAAAAAAAACACACATAAAAATATAATAA [CACACA_site3855] | 8.74 ± 0.63
16 | TAAACAGACATATAAACACACATATAAACCGACATA [CACACA_site2478] | 9.4 ± 0.48
17 | ACTTGTAAGAAACACACACACACACCCATATATATA [CACACA_site796] | 10.2 ± 0.16
18 | ATTATATATATATATACACACACATATATATATATA [CACACA_site8373] | 9.47 ± 0.25
19 | AGGGACATATATATCACACACAAAAATTAGTCCCTT [CACACA_site2778] | 9.39 ± 0.44
20 | TAAAAAAATTCATGCACACGAAATAAAAAGCACCTT [CACACA_site4667] | 9.21 ± 0.3
21 | AATATAAAAAAAAAAAAAAAAAAAAAAAAAAAGACA [CACACA_negctrl_site983] | 8.66 ± 0.5
22 | CATATTATTTATATTTGTACACAGCGATATGAAATA [XGTACX_site7717] | 8.68 ± 0.35
23 | AATAATTGTTAAAGCTGTACAATACTTATATAAGAA [XGTACX_site5729] | 8.77 ± 0.45
24 | ATACAACATATATATACACACATATAATAATAATAA [CACACA_site3367] | 9.26 ± 0.38
